From article PMC12864922, “TDP-43 directly inhibits mRNA accumulation in neurites through modulation of mRNA stability”
Whole data set: some 9,900 sequences, median “r (bound/input frequency ratio)” near 0.7, cut for the highest 2% near 6.5. This is one part of a sample in which the highest values are shown more often than they occur.

B1: ENSMUSG00000061578.330|Ksr2|114:118 (ssRNA)
RNA: GGGAGUUCUACAGUCCGACGAUCGCUUCGAUAUCCGCAUGCUACUCCAAGGAAGCCAGGGGAGGGGGACUCCUCAGGAAGGAGUGACCAGUCACCUGCCUCCCAGGGUUCUGCCUUGCCCUUAAGCUAGGGUCCUUCAAGCAUCCACAGACUUAGACACACGUGGUAACAUGCUUGUAAUCCUGGCACUCUGGAGGCUGAGGCAGGAGGAUAACAAGUCUAGACUAUAUAUGAUUUCUGAGGGUCUGUUAGUGAAUAAGUACCUGGAUGACAUGGGACAAGUCCCAGCCUUCCCUGCUCCUGCCUCUUGCGGUCGCACUAGUGUGGAAUUCUCGGGUGUCAAGG
B2: ENSMUSG00000061578.809|Ksr2 (ssRNA)
RNA: GGGAGUUCUACAGUCCGACGAUCGCUUCGAUAUCCGCAUGCUACUUUGCCUCUACUAGAUGAUCUUGCAUCUGUCUUUGUGGGACUCUUUUUAUGAGGAACCAGUCCUGUUGAAUCGGGGUGCUCUGUAUUAGUUAUUUUUGUAACUUGUGAUUGUAACCAAAUGCCCGAUAGAAACAGCAUUCUGGCUCACAGUUUCAAAGGGCUCAGUCCAUAGCUGCCUGACUCUGUGUUUCUAGGCCUUUCUUGAGGCAAGUGUUCAUCAUGAUAGUGUGAGGGUGAGGAGGAGUUUCUUCAUGGCAAACUCUUGCGGUCGCACUAGUGUGGAAUUCUCGGGUGUCAAGG
B3: ENSMUSG00000034801.220|Sos2 (ssRNA)
RNA: GGGAGUUCUACAGUCCGACGAUCGCUUCGAUAUCCGCAUGCUAAUUUGACUAAUUUGUAAGUCUGGAACAAAAGUGUCUUAUGGCAUAAGAACCAACUGCCAUUGUCAAACCUAUUAACUGUCUUUAAUCUCGUGUUAACUGAAAUUUUUGAAAAGUUUUUCCAGAUUAGUAAUAUUUAAACAGAAAAUACUUUAAAAAGCUUUAUUAAAUUUUUUAAUCAGGAUAAAGCUUUGCCAUUUGGAUACUAUCAUUCAAAGUGAUCAAGGUAUGUAUGUUAUGCUGAUAGUGCAGUAGCAGCCAUUCUCUUGCGGUCGCACUAGUGUGGAAUUCUCGGGUGUCAAGG
B4: ENSMUSG00000031028.102|Tub (ssRNA)
RNA: GGGAGUUCUACAGUCCGACGAUCGCUUCGAUAUCCGCAUGCUAGGCCCAAAGGGGGUUAGGAGUGGUAGGGAUAGGUGCGUGGCAGGUCCCUGCUAGGAUUGCAGGGGCCUGGCCAUGUGUAUUAGCUGGAGGCUUAGAAUGCUAGCUCAUUUGUUGCUACAGAUUUGCCCAGUGCUUGCACACGUAAGAACCCAGCUCUCAAGGCCAAAUAUCUGAGUGGAUGGGGAUGAUAGGAGUCAUCCAGUAGACUCCCUACAUCAGGGCUCUCAGCAGCCCCAGCACAACACCUAUGACACACACACCUCUUGCGGUCGCACUAGUGUGGAAUUCUCGGGUGUCAAGG
B5: ENSMUSG00000032194.202|Kank2|53:57 (ssRNA)
RNA: GGGAGUUCUACAGUCCGACGAUCGCUUCGAUAUCCGCAUGCUAGACAGGCUGCACCUUUCUCUAACUGGGGUUCCUUUCUGGCCCCAGGAUCUCACACACGUUCGUGGGGGGAUUUUGUUGUUGUUUCUUUGUUUCUUUUCUUCAUAAAGAAGAAAAAGGAAACAACUUCUAGAUGUGCCUUGCGAUAGGGAGGACUUUGUCCUCUCAAGUCUCCCUGUCGUAUCCAGAUCACAGCUGAACCCACUGGGCCUUGGCGCCAAACCUCAGCAGGGCAGCAUUGAGACUCAUGGACUAAAGGAAAGCUCUUGCGGUCGCACUAGUGUGGAAUUCUCGGGUGUCAAGG
B6: ENSMUSG00000022095.275|Fam160b2|1:15;62:66;198:203 (ssRNA)
RNA: GGGAGUUCUACAGUCCGACGAUCGCUUCGAUAUCCGCAUGCUACACACACACACACACAGAGAGAGAGAGAGAGAGAGAGAGCUGUGAGUACACAUGGGUGCUGCACACGGACAGGAGCAGAUCUUGGUGGAGUGGGUCUACACUUGAGAUUUGUACUCGUUUGAGAGGCUGGGCAAUACUCAAUGCACUUUGGCAUUUGCAUGGUGUCUUCACAACAGCACAGCAAUAAACAUUGUGAUACACACGACAUGCUGACUCUCCCCAGUCUGCUUUUCUUUUCCCCAAGCUUUUCUGCCCCUGUACUCUUGCGGUCGCACUAGUGUGGAAUUCUCGGGUGUCAAGG
B7: ENSMUSG00000061578.1474|Ksr2 (ssRNA)
RNA: GGGAGUUCUACAGUCCGACGAUCGCUUCGAUAUCCGCAUGCUAAAUAAAUGGAUGGAUGGAUGGAUUGAUUUGUGAAUGAAUGGAUGAAUGGAUGGGUAGGUGGGUGGAUGCAUAGGCAAGUAGAUGAAUGAAUAUGUGGGUAGAAGGGUGAGUGGGUGGAUGAAUGGAUGGAUAGGUUGGUAGGUUAAUGUAUUCGUGGAUGGGUGAAUGGAUGGAUGGAUAGAUAGAUGGGAAGGUGGAUGGACAGAUGGAUGGAUGGAUAGAUAGAUGGACAGGUGGUUGGUGGAUAAAUGAGUGAAUGACUCUUGCGGUCGCACUAGUGUGGAAUUCUCGGGUGUCAAGG
B8: ENSMUSG00000061578.1471|Ksr2|12:16 (ssRNA)
RNA: GGGAGUUCUACAGUCCGACGAUCGCUUCGAUAUCCGCAUGCUAUGGAUGGAUAGCAUACUGAAUAAAUGGAUGGAUGGAUGGAUUGAUUUGUGAAUGAAUGGAUGAAUGGAUGGGUAGGUGGGUGGAUGCAUAGGCAAGUAGAUGAAUGAAUAUGUGGGUAGAAGGGUGAGUGGGUGGAUGAAUGGAUGGAUAGGUUGGUAGGUUAAUGUAUUCGUGGAUGGGUGAAUGGAUGGAUGGAUAGAUAGAUGGGAAGGUGGAUGGACAGAUGGAUGGAUGGAUAGAUAGAUGGACAGGUGGUUGGUCUCUUGCGGUCGCACUAGUGUGGAAUUCUCGGGUGUCAAGG
B9: ENSMUSG00000058297.476|Spock2 (ssRNA)
RNA: GGGAGUUCUACAGUCCGACGAUCGCUUCGAUAUCCGCAUGCUAGCUGUGUUGGAAAGAGUUCAACCAAAUUACGGCAGCACCACAUCUUGCCGAGCCCUGGAGCUGCCCUACUAAGAGCCUCCUUAGCCCUGGGUGCUGGGAAGGAUGGUGUACGUUGGGGAAGUUUGAGGUUGGAGAGAGUAAAUGUGCCUUGAGAGACCACUCAGAGGUCCCAGGAGGAACGGGGGCGGGGCUUAGCCUGGGAGUUCUGGCAGGAGGCAAAGUUGGUGAGAGUCCUGGGACAUCUUACCCCCAGUGUUCCACUCUUGCGGUCGCACUAGUGUGGAAUUCUCGGGUGUCAAGG
B10: ENSMUSG00000090935.506|Synj2bp|218:224 (ssRNA)
RNA: GGGAGUUCUACAGUCCGACGAUCGCUUCGAUAUCCGCAUGCUAAAGCUCCAUAGAAGGCAAGACGCAUUCCACAUCUUGUCUUGACCAGCAGCACUCUGGAGGCCCAGUGUCUGCUACCCUUCUUGUAUCUGAUGGCAUGGGUAACAGCUCUGCCAUGGGCCUGCUUACUUCUAGUAUUCACCUCAGGGCUUGGAAAUUGGUUUUGAAAGGCUUUUAGACAUAGAAAGUAAAACUAAUGGCAAGGAGGAUAAAACACUGUACACACAUGUAUUGUUGAUCUAAAUAAAAAAUAUCAUUGGUAGCUCUUGCGGUCGCACUAGUGUGGAAUUCUCGGGUGUCAAGG
B11: ENSMUSG00000032194.149|Kank2 (ssRNA)
RNA: GGGAGUUCUACAGUCCGACGAUCGCUUCGAUAUCCGCAUGCUAGCAGAGGAGACUACUUCUAGAAAUACUUUCAGACCUACAGACAAAAAAGAAAAAAGGCCAUUCCGGAGUGACUCCCAGCAUCACAGCCCAGAACCUCCUCCUCAAAGGAGAGUAAACAGAGACUGUGAUACUGACCAAGUACAGGCGCUCGCUAUGAAGCCCAUAUGUUCCUGAUUAAGAGCUGGCUGGCCUCAGAGCACUCCCAGAACUAGCUUAAAGUGACAGGCUUUGCUGAAAUCCAAAGGGACAAAAGAGUAGUUCUCUUGCGGUCGCACUAGUGUGGAAUUCUCGGGUGUCAAGG
B12: ENSMUSG00000022095.205|Fam160b2 (ssRNA)
RNA: GGGAGUUCUACAGUCCGACGAUCGCUUCGAUAUCCGCAUGCUAGGAGGUGACAUGAAAGAGGAGGAAACUCCAUGACCUCUACAUCCCCCGCAGUCCUCCCAGCGGGGGAGGACUUCUCUGCUGCUCCGAAGAACAUCAUGCACUCCUGUGUGUGUGUGUGAGUGUGUGUGUGUGUGUGUGUGUGUGUGUGUGUGUAUGUGUGUGUAUAUGUGUGUGUGUGUGUGUAUGUGUGUGUGUGUGUGUGAGUGAGUGUGUGUGUGUGUGUGUGUGUGUGAGUGUGUGUGUAUAUGUGUGUGUGUGUGCUCUUGCGGUCGCACUAGUGUGGAAUUCUCGGGUGUCAAGG
B13: ENSMUSG00000022095.206|Fam160b2 (ssRNA)
RNA: GGGAGUUCUACAGUCCGACGAUCGCUUCGAUAUCCGCAUGCUAGACAUGAAAGAGGAGGAAACUCCAUGACCUCUACAUCCCCCGCAGUCCUCCCAGCGGGGGAGGACUUCUCUGCUGCUCCGAAGAACAUCAUGCACUCCUGUGUGUGUGUGUGAGUGUGUGUGUGUGUGUGUGUGUGUGUGUGUGUGUAUGUGUGUGUAUAUGUGUGUGUGUGUGUGUAUGUGUGUGUGUGUGUGUGAGUGAGUGUGUGUGUGUGUGUGUGUGUGUGAGUGUGUGUGUAUAUGUGUGUGUGUGUGUGAGAGCUCUUGCGGUCGCACUAGUGUGGAAUUCUCGGGUGUCAAGG
B14: ENSMUSG00000022095.204|Fam160b2 (ssRNA)
RNA: GGGAGUUCUACAGUCCGACGAUCGCUUCGAUAUCCGCAUGCUAUUGCCAGGAGGUGACAUGAAAGAGGAGGAAACUCCAUGACCUCUACAUCCCCCGCAGUCCUCCCAGCGGGGGAGGACUUCUCUGCUGCUCCGAAGAACAUCAUGCACUCCUGUGUGUGUGUGUGAGUGUGUGUGUGUGUGUGUGUGUGUGUGUGUGUGUAUGUGUGUGUAUAUGUGUGUGUGUGUGUGUAUGUGUGUGUGUGUGUGUGAGUGAGUGUGUGUGUGUGUGUGUGUGUGUGAGUGUGUGUGUAUAUGUGUGUGCUCUUGCGGUCGCACUAGUGUGGAAUUCUCGGGUGUCAAGG
B15: ENSMUSG00000022095.203|Fam160b2 (ssRNA)
RNA: GGGAGUUCUACAGUCCGACGAUCGCUUCGAUAUCCGCAUGCUACACAGGUUGCCAGGAGGUGACAUGAAAGAGGAGGAAACUCCAUGACCUCUACAUCCCCCGCAGUCCUCCCAGCGGGGGAGGACUUCUCUGCUGCUCCGAAGAACAUCAUGCACUCCUGUGUGUGUGUGUGAGUGUGUGUGUGUGUGUGUGUGUGUGUGUGUGUGUAUGUGUGUGUAUAUGUGUGUGUGUGUGUGUAUGUGUGUGUGUGUGUGUGAGUGAGUGUGUGUGUGUGUGUGUGUGUGUGAGUGUGUGUGUAUAUGCUCUUGCGGUCGCACUAGUGUGGAAUUCUCGGGUGUCAAGG

Target: TDP-43 (Homo sapiens, UniProt Q13148 1-414)
Sequence (Q13148 whole entry): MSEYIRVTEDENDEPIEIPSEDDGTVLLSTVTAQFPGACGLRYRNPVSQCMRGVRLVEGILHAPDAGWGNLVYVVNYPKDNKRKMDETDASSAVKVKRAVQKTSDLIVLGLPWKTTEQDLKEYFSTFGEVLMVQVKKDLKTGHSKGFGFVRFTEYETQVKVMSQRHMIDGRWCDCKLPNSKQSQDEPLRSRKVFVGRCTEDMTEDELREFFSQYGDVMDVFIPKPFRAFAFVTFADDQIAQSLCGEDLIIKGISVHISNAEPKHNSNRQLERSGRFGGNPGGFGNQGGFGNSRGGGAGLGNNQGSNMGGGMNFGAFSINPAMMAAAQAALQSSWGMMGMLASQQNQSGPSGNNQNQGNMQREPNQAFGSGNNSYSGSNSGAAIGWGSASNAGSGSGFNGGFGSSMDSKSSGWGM
Assay: RNA Bind-n-Seq with designed 260-mer pool; 25 mM Tris-HCl, 150 mM KCl, 3 mM MgCl2, BSA (printed 500 mg/mL), 20 units/mL SUPERase IN; pH not stated; 500 nM RNA pool, 1 h, 4 C; TDP-43 5, 50, 500 nM; high values mean tight binding
Conditions: protein: recombinant; tags: SBP (GST cleaved off with PreScission; pGEX-GST-SBP)
Summary of the method: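 Binding (R) is the ratio of each oligo's mapped-read-normalized abundance in the bound fraction to its abundance in the input. To obtain it, SBP-tagged recombinant TDP-43 (5, 50 or 500 nM) on streptavidin beads was incubated with 500 nM of an in vitro-transcribed 260-nt 3′ UTR oligo pool for 1 h at 4 °C in 25 mM Tris-HCl, 150 mM KCl, 3 mM MgCl2, BSA and SUPERase IN. The RNA retained after washing was released with biotin, then reverse transcribed, amplified by PCR and sequenced.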

| Binder | binding signal |
| --- | --- |
| B1 | 1.65 R (bound/input frequency ratio) |
| B2 | 0.455 R (bound/input frequency ratio) |
| B3 | 0.0389 R (bound/input frequency ratio) |
| B4 | 1.03 R (bound/input frequency ratio) |
| B5 | 0.269 R (bound/input frequency ratio) |
| B6 | 2.5 R (bound/input frequency ratio) |
| B7 | 3.43 R (bound/input frequency ratio) |
| B8 | 8.75 R (bound/input frequency ratio) |
| B9 | 3.44 R (bound/input frequency ratio) |
| B10 | 0.236 R (bound/input frequency ratio) |
| B11 | 0.573 R (bound/input frequency ratio) |
| B12 | 7.87 R (bound/input frequency ratio) |
| B13 | 3.86 R (bound/input frequency ratio) |
| B14 | 7.95 R (bound/input frequency ratio) |
| B15 | 8.18 R (bound/input frequency ratio) |
